# Calls of active or inactive are those of the source. Rule for the calls: active = hit-call score of the fitted dose curve at least 0.9, where 1 is the maximum; inactive = score below 0.9.
# Read-out: Cytochrome P450 (CYP24A1), CYP24A1 (gene 1591)
# Test: LTEA_HepaRG_CYP24A1: Life Technologies and Expression Analysis (LTEA) Assay for Cytochrome P450 (CYP24A1) using HepaRG (AID 2283478)
# Settings: mRNA level, 48 h; actives raise or lower the signal
# Method: LTEA_HepaRG is a cell based, multiplexed-readout assay that uses HepaRG, a human liver cell line, with measurements taken at 48 hours after chemical dosing on a 96-well plate.LTEA_HepaRG_CYP24A1 is one of 102 assay component(s) measured in the LTEA HepaRG cell culture assay. It is a marker of NR mediated metabolism.Data from the assay component LTEA_HepaRG_CYP24A1 was analyzed into 1 endpoint. This assay endpoint, LTEA_HepaRG_CYP24A1, was analyzed with bidirectional fitting relative to DMSO as the negative control and baseline of activity. Using a type of inducible reporter, measures of mRNA induction for gain or loss-of-signal activity can be used to understand regulation of transcription factor activity. To generalize the intended target to other relatable targets, this assay endpoint is annotated to the cyp intended target family, where the subfamily is xenobiotic metabolism.
# A total of 1060 chemcials from the ToxCast library were tested in eight-point concentration-response experiments. Cell culture and cytotoxicity assays were conducted at Thermo Fisher Scientific's Custom Services facility (Madison, WI). A single lot of human HepaRG cells (Thermo Fisher Scientific, Frederick, MD) was used for the cell culture experiments. 96-well format collagen type I coated plates of human HepaRG cells were prepared using established methods. Briefly, cryopreserved HepaRG cells were thawed, plated at a density of approximately 100,000 cells/well in HepaRG Thaw, Plate, and General Purpose media (HPRG770, Thermo Fisher Scientific), and incubated for 48 hours. 0.5% DMSO was selected as vehicle control to balance the requisite need of DMSO in HepaRG cultures to maintain differentiation (for example, baseline metabolism, proportions of hepatocytes vs. cholangiocytes), while enabling further hepatic receptor pathway activation (for example, PXR and CAR) in response to chemical exposure. 48 hours after plating, the culture medium was replaced with HepaRG Serum-Free Incudtion Media. Cells were exposed to each test chemical in duplicate and maintained in CO2 incubators for another 48 hours. Chemical plates were thawed to room temperature and 200x concentrations of treatment groups were prepared. 8-point conentration-reponse curves were made with the highest exposure at 100 uM, followed by half-log dilutions, all in 0.5% DMSO. Each test plate contained variouse controls, induction positive controls (1mM phenobarbital), cytotoxicity positive controls ([…] aflatoxin B1), vehicle controls (0.5% DMSO), and total lysis controls (0.5% DMSO). Cell morphology images were taken using an Essen IncuCyte FLR automated microscope, with six 96-well plates imaged in about 24 minutes. Images were captured and exported and JPEG files. Spent culture media was transfered to black-well plates for the LDH assay, and remaining media was sorted at -80 C for later use. Cells were treated with RLT buffer and frozen until shipped for gene expression analysis. Total RNA was isolated from the cell suspension in 75 uL of Buffer RLT (Qiagen, Germantown, MD 20874) by Quintiles/Expression Analysis (Durham, NC) using a custom isolation procedure. Total RNA from each plate well was transferred to a preamplification plate. Fluidigm's 96.96 Dynamic ArrayTM (Fluidigm, Amsterdam, the Netherlands) technology was used for gene expression analyses by quantitative reverse transcription polymerase chain reaction (qRT-PCR, performed by Quintiles/Expression Analysis, Durham, NC)89. Standard TaqManTM Assays (Applied Biosystems/ThermoFisher Scientific, Foster City, CA) were used to assess the expression of 93 genes selected based on their selectivity and sensitivity to important hepatic receptors known to be modulated by environmental chemicals; importance in human hepatocyte functionality; and hepatotoxicity. […]
row,Structure (SMILES),outcome
1,C=CC(N)=O,inactive
2,Oc1ccc(Cl)cc1Cl,inactive
3,O=C(O)C(F)(F)C(F)(F)C(F)(F)C(F)(F)C(F)(F)C(F)(F)C(F)(F)C(F)(F)C(F)(F)F,inactive
4,C1CC2OC2CC1C1CO1 (stereo not given),inactive
5,C[C@]12CCC(=O)C=C1CC[C@@H]1[C@@H]2CC[C@]2(C)C(=O)CC[C@@H]12,inactive
6,COc1ccc(O)c(C(C)(C)C)c1,inactive
7,CC(C)C(=O)OCC(C)(C)C(OC(=O)C(C)C)C(C)C (stereo not given),inactive
8,Cc1cc2c3c(c1)C(c1ccccc1)=N[C@@H](NC(=O)c1ccncc1)C(=O)N3CC2,inactive
9,CC(C)(O)C(=O)Nc1ccc([N+](=O)[O-])c(C(F)(F)F)c1,inactive
10,Oc1c(Cl)c(Cl)c(Cl)c(Cl)c1Cl,inactive
11,CC(c1ccc(O)cc1)(c1ccc(O)cc1)c1ccc(O)cc1,inactive
12,CCOP(=S)(OCC)SCSC(C)(C)C,inactive
13,Clc1ccc(C(Cl)(Cl)Cl)cc1,inactive
14,ClC1=C(Cl)[C@]2(Cl)[C@@H]3[C@@H](Cl)[C@H]4O[C@H]4[C@@H]3C1(Cl)C2(Cl)Cl,inactive
15,CCOCCOC(C)=O,inactive
16,N#Cc1ccc(N(CC(N)=O)CC(F)(F)F)cc1C(F)(F)F,inactive
17,CCCCCCCCCC[N+](C)(C)CCCCCCCCCC,inactive
18,CCC(C)(c1ccc(O)cc1)c1ccc(O)cc1,inactive
19,CCCCCCCCCc1ccc(O)cc1,inactive
20,O=S(=O)(O)C(F)(F)C(F)(F)C(F)(F)C(F)(F)F,inactive

row,Structure (SMILES),outcome
1,c1cc2ccc3cccc4ccc(c1)c2c34,inactive
2,CN(C)CCO,inactive
3,ClC(Cl)=C(c1ccc(Cl)cc1)c1ccc(Cl)cc1,inactive
4,CCOC(=O)C(O)(c1ccc(Cl)cc1)c1ccc(Cl)cc1,inactive
5,O=C(O)C(F)(F)C(F)(F)C(F)(F)C(F)(F)C(F)(F)C(F)(F)C(F)(F)C(F)(F)F,inactive
6,CC1=C2C[C@H]3[C@@H](CC=C4C[C@@H](O)CC[C@@]43C)[C@@H]2CC[C@]12O[C@@H]1C[C@H](C)CN[C@H]1[C@H]2C,inactive
7,CCC(=O)O[C@H]1CC[C@H]2[C@@H]3CCC4=CC(=O)CC[C@]4(C)[C@H]3CC[C@]12C,inactive
8,CCCCCCOC(=O)c1ccccc1C(=O)OCCCCCC,inactive
9,Cc1ccccc1CO[C@@H]1C[C@@]2(C(C)C)CC[C@]1(C)O2,inactive
10,NS(=O)(=O)C(F)(F)C(F)(F)C(F)(F)C(F)(F)C(F)(F)C(F)(F)C(F)(F)C(F)(F)F,inactive
11,Cc1cc(O)ccc1Cl,inactive
12,CCSC(=O)N(CC)C1CCCCC1,inactive
13,C[C@]12CCC(=O)C=C1CC[C@@H]1[C@@H]2CC[C@@]2(C)[C@H]1CC[C@]2(C)O,inactive
14,Cc1ccccc1[N+](=O)[O-],inactive
15,CCNc1nc(NC(C)C)nc(SC)n1,inactive
16,CN(C)c1nc(=O)n(C2CCCCC2)c(=O)n1C,inactive
17,CC(C)(c1ccccc1)c1ccc(O)cc1,inactive
18,O=C(NC(=O)c1cc(F)c(F)cc1Cl)Nc1cc(F)ccc1N1CCC(C(=O)O)CC1,inactive
19,Cc1cccc(C)c1N,inactive
20,O=NN(c1ccccc1)c1ccccc1,inactive

# Source: PubChem BioAssay (EPA / NIEHS)
